Results filed as inconclusive are left out. Entries that show only a call come without a potency. Activity calls are given as the source filed them. Calls follow the shape of the dose curve; as a rule, active = well fitted curve in the direction sought with a large enough effect; inconclusive = small, poorly fitted or top-dose-only effect, or effect the other way, or another doubt; inactive = no such curve, though single readings can be large or run the other way.
Each molecule was assayed against Pyruvate kinase PKLR (Homo sapiens) (UniProt P30613) (assay: Secondary LDH Assay for Activators of Human Reticulocyte Pyruvate Kinase: for Probe SAR). Conditions: purified hPK-R, LDH-coupled NADH fluorescence kinetic; series mostly up to 58.4 µM.
From the text: NIH Chemical Genomics Center [NCGC] Wael M. Rabeh, Lyudmila Nedyalkova and Hee-Wan Park [Structural Genomics Consortium, 100 College St. Toronto, Ontario, Canada] NCGC Assay Overview: Human pyruvate kinase reticulocyte (hPK-R) enzyme was supplied as a highly purified (>95% pure) preparation from Structural Genomics Consortium in Toronto (Ontario, Canada) and a secondary assay was used to evaluate compounds. This assay couples the formation of pyruvate from hPK-R using lactate dehydrogenase (LDH) and NADH. The depletion of NADH is followed in a fluorescent-based kinetic assay that follows the formation of pyruvate to lactate, as catalyzed LDH. Pyruvate kinase substrates, PEP and ADP, were present in the assay at 0.1 mM and 4 mM respectively. In this kinetic assay initial rates were determined by following the fluorescence of NADH depletion.
NCGC Assay Protocol Summary: Three uL of substrate mix (final concentration, 50 mM Tris-Cl pH 8.0, 200 mM KCl, 15 mM MgCl2, 0.1 mM PEP, 4.0 mM ADP, and 0.2 mM NADH) was dispensed into black-solid 1536 well plates. 23 nL of compounds were delivered by a pin tool and 1 uL of enzyme mix (final concentrations, 10 nM hPK-R and 1 uM of LDH) was added. Plates were immediately placed in ViewLux (Perkin Elmer) and NADH fluorescence was determined at 30 second exposure intervals for between 3 and 6 minutes. Data were normalized to the uninhibited and EC100 activation using known activators such as fructose-bis-phosphate.

Pyruvate kinase PKLR (Homo sapiens), sequence (P30613 whole entry, looked up): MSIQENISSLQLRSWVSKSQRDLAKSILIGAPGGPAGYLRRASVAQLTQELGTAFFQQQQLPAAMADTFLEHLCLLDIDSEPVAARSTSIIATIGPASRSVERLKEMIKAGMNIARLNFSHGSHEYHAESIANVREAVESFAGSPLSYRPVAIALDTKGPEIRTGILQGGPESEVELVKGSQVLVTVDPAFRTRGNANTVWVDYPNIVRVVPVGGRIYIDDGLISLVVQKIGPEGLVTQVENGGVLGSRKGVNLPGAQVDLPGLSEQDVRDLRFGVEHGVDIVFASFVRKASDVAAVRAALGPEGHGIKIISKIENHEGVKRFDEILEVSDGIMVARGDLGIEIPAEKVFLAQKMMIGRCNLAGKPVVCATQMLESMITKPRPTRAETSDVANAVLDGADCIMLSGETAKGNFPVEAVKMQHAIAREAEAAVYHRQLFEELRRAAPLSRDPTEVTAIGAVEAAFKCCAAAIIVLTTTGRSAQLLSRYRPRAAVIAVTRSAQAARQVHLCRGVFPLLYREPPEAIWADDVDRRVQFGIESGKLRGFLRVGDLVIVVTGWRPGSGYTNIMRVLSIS

| SMILES | Potency |
| --- | --- |
| COc1ccc(OC2=NS(=O)(=O)c3ccccc32)cc1 | inactive |
| Cc1ccc(NS(=O)(=O)c2ccc3c(c2)CCC(C)(C)O3)cc1C | inactive |
| O=C1CCc2cc(S(=O)(=O)Nc3ccccc3Cl)ccc2N1 | inactive |
| O=C1c2ccccc2C(=O)N1c1ccc2ncccc2c1 | inactive |
| O=C1c2ccccc2C(=O)N1Cc1ccccn1 | inactive |
| CC(=O)N1CCc2cc(S(=O)(=O)Nc3ccc(C)c(C)c3)ccc21 | inactive |
| Cc1ccc(NS(=O)(=O)c2ccc(F)cc2)cc1C | inactive |
| O=C1c2ccccc2C(=O)N1c1cccc2ccncc12 | inactive |
| Cc1ccc(NS(=O)(=O)c2ccc3c(c2)CCC(=O)N3)cc1 | inactive |
| Cc1ccc(NS(=O)(=O)c2ccc3c(c2)CCC(=O)N3)cc1C | inactive |
| Cc1ccc(NS(=O)(=O)c2cccc(Cl)c2)cc1C | inactive |
| O=C1c2ccccc2C(=O)N1Cc1ccncc1 | inactive |
| Cc1ccc2nc(-c3ccc(C)o3)c(NC3CCCC3)n2c1 | inactive |
| COc1ccccc1OC1=NS(=O)(=O)c2ccccc21 | inactive |
| Cc1cccc(NS(=O)(=O)c2ccc3c(c2)CCC(=O)N3)c1 | inactive |
| Cc1ccc(NS(=O)(=O)c2cc3c(cc2-c2cn[nH]c2)NC(=O)CO3)cc1C | inactive |
| O=C1c2ccccc2C(=O)N1c1ccccn1 | inactive |
| COc1cc(N2C(=O)c3ccccc3C2=O)c2ncccc2c1 | inactive |
| CSc1cc2c(s1)c1cnn(Cc3cccc(O)c3)c(=O)c1n2C | 259 nM (active) |
| Cc1ccccc1Nc1c(-c2ccc(Cl)s2)nc2ccccn12 | inactive |

| SMILES | Potency |
| --- | --- |
| COc1ccc(Nc2c(-c3ccc(C)o3)nc3ccccn23)cc1 | inactive |
| COc1cccc(OC2=NS(=O)(=O)c3ccccc32)c1 | inactive |
| O=S(=O)(c1ccc2c(c1)OCCO2)N1CCN(S(=O)(=O)c2c(F)cccc2F)CC1 | inactive |
| O=C1c2ccccc2C(=O)N1c1cc(=O)c2ccccc2[nH]1 | inactive |
| O=S1(=O)N=C(Oc2ccccc2)c2ccccc21 | inactive |
| O=C1CCc2cc(S(=O)(=O)Nc3ccc4ccccc4c3)ccc2N1 | inactive |
| Cc1ccc(NS(=O)(=O)c2cc3c(cc2Br)NC(=O)CO3)cc1C | inactive |
| COc1ccc(N2C(=O)c3ccccc3C2=O)cc1 | inactive |
| Cc1ccc(N[S+](=O)([O-])c2cc3c(cc2CCc2ccccc2)NC(=O)CO3)cc1C | inactive |
| Cc1ccc(NS(=O)(=O)c2cc3c(cc2N(C)C)CCC(=O)N3)cc1C | inactive |
| CN(C)c1cccc(S(=O)(=O)N2CCN(S(=O)(=O)c3ccc4c(c3)OCCO4)CC2)c1 | inactive |
| Cc1ccc(NS(=O)(=O)c2cc3c(cc2N(C)C)NC(=O)CC3)cc1C | inactive |
| O=C1CCc2cc(S(=O)(=O)Nc3cccc(-c4ccccc4)c3)ccc2N1 | inactive |
| O=C1CCc2cc(S(=O)(=O)Nc3ccc(-c4ccccc4)cc3)ccc2N1 | inactive |
| O=C1CCc2cc(S(=O)(=O)Nc3ccc(F)cc3)ccc2N1 | inactive |
| O=C1c2ccccc2C(=O)N1c1cncc2ccccc12 | inactive |
| CNc1cc2c(cc1S(=O)(=O)Nc1ccc(C)c(C)c1)CCC(=O)N2 | inactive |
| Cc1ccc(NS(=O)(=O)c2ccc3c(c2)N(C)CCO3)cc1C | inactive |
| COc1ccc(NS(=O)(=O)c2ccc3c(c2)CCC(=O)N3)cc1 | inactive |
| Cc1ccc(NS(=O)(=O)c2cc3c(cc2C)NC(=O)CO3)cc1C | inactive |

From PubChem BioAssay AID2562 (National Center for Advancing Translational Sciences (NCATS), 2010)
